Cycloheximide cs: counter-screen for Shiga toxin inhibitors: cycloheximide protein synthesis inhibition. cell reporter, cycloheximide protein synthesis inhibition counterscreen. max response, %. actives 12% (n = 300,000). AID 2314; in the data active means max response mostly above about 13%, no sharp cut-off; inactive means mostly below about 14%; further: read at 38.3 µM for the half of the compounds with a filed dose; 0% is about no effect
Pf growth 96h: inhibits malaria parasite growth, 96 h. actives 6.9% (n = 320,000). P. falciparum luciferase reporter growth, 96 h. Potency, µM (series often up to 28.7 µM), for inactives: at the highest dose activity change, negative = inhibition, most hits filed as inhibitors; further: potency means the concentration at half of the fitted maximal effect; on the % scale 0 is the no-effect control and ±100 the full control effect
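Plates of compound plus infected erythrocytes (2% hematocrit, 0.05% parasitemia final) incubate 96 hours, 37 C, 5% CO2. Detection reagent added; reduced luminescence from the parasites' luciferase reporter flags inhibition.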
AMA1 RON2 block: disrupts binding of P. falciparum AMA1 to RON2; AID 720542; AlphaScreen AMA1-biotinylated RON2 peptide binding; Potency, µM (series often up to 58.2 µM), for the others: at the highest dose activity change, negative = inhibition, hits mostly inhibitors; actives 0.2% (n = 360,000);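 further: potency means the concentration at half of the fitted maximal effect; 0% = vehicle wells and -100% = peptide control; nearly all actives have a fitted effect of over 45% in size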
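AMA1 (3D7) with his tag at 25 nM final met compounds first, then biotinylated RON2 peptide at 25 nM; detection used donor plus acceptor beads, 10 µg/mL apiece, read by AlphaScreen after 30 min at room temperature.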
Shiga inhibitor: blocks Shiga toxin action in Vero cells; Vero cells, Shiga toxin protein synthesis inhibition reporter; inhibition, % at 38.7 µM; actives 9.2% (n = 290,000); in the data active means inhibition mostly above about 28%, no sharp cut-off; inactive means mostly below about 43%; further: 0% is about no effect
HCV inhibitor: HCV inhibition | Huh7.5.1 HCVcc-Cre infection, luciferase reporter, 44 h | Potency, µM (doses to about 41.8 µM), for inactives: at the top dose activity change, negative = inhibition, most hits filed as inhibitors | actives 3.4% (n = 340,000) | AID 651820; further: potency means the concentration at half of the fitted maximal effect; on the % scale 0 is the no-effect control and ±100 the full control effect
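1,000 cells/well; 4 h culture; + compound; + HCVcc-Cre (~0.5 moi); 44 h; luciferase substrate, RT 15 min; read 15 sec.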
Pf growth 48h: inhibits P. falciparum growth in the first generation, 48 h; P. falciparum luciferase growth in erythrocytes, 48 h; Potency, µM (top dose mostly 28.7 µM), for inactives: top-dose activity change, negative = inhibition, most hits filed as inhibitors; actives 5.9% (n = 310,000); further: potency means the concentration at half of the fitted maximal effect; on the % scale 0 is the no-effect control and ±100 the full control effect
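Erythrocytes infected with P. falciparum carrying an integrated firefly luciferase reporter (2% hematocrit, 0.1% parasitemia final) were exposed to compounds in RPMI 1640 with 0.5% Albumax at 37 C, 5% CO2. Growth inhibition was scored as reduced luminescence.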
An asterisk follows results filed as active; ? = inconclusive; . = not tested or not shown; [ ] = remark or other dose. The list is not random: actives were taken first. Their share in the collection is about 21%. Unless noted, the call rests on the fitted dose curve; in most records, active means well fitted curve in the direction sought with a large enough effect; inconclusive means small, poorly fitted or top-dose-only effect, or another doubt; inactive means no such curve, though single readings can be large; an effect the other way counts as inactive or inconclusive.

SMILES	Cycloheximide cs	Pf growth 96h	AMA1 RON2 block	Shiga inhibitor	HCV inhibitor	Pf growth 48h
NS(=O)(=O)c1ccc(NC(=O)CN2CCCc3ccccc32)cc1	1	17%	0%	27	9%	18%
C[C@H](CO)N1C[C@H](C)[C@@H](CN(C)S(C)(=O)=O)OCc2cnnn2CCCC1=O	.	.	-5%	.	.	.
C[C@H]1COC(=O)[C@@H](NC(=O)OCC2c3ccccc3-c3ccccc32)C/C=C\C[C@H](CC(=O)NCCO)C(=O)N1	.	.	11%	.	-2%	.
COc1ccc2oc(C(=O)Nc3nc(C)cs3)c(C)c2c1	.	63%	-2%	.	?	72%
C[C@]12CCC3c4ccc(OCC(=O)O)cc4CCC3C1CCC2=O (stereo not given in full)	-4	?	-3%	-9	13%	?
Cc1ccc(Cn2ccc(NC(=O)c3cc(-c4ccc5c(c4)OCO5)on3)n2)cc1	-3	-7%	-2%	-10	-11%	-2%
CCCN(C(=O)CSc1ncnc2sccc12)c1c(N)n(Cc2ccccc2)c(=O)[nH]c1=O	.	?	-10%	.	0%	?
CCOc1ccc2[nH]c(=O)c(CN(Cc3cccs3)Cc3nnnn3C(C)(C)CC)cc2c1	-3	20%	-1%	-15	-35%	8.3µM*
Cc1nn(CCOc2ccccc2)c(=O)n1-c1ccccc1	29*	61%	9%	38*	-1%	140%
N#CC(C#N)=Cc1ccc(C=C(C#N)C#N)cc1	20*	3%	-1%	27	-10%	?
CCC(C)NC(=O)CSc1nnc(-c2ccc(Cl)cc2)n1N (stereo not given)	-1	-10%	0%	4	3%	-1%
O=C(O)C[C@H]1c2cc(F)ccc2S(=O)(=O)N1C1CCN(Cc2ccccc2)CC1	.	.	-3%	.	19%	.
CCC1CC=CC2C1C(=O)N(Cc1ccccc1)C2c1ccc(C(F)(F)F)cc1 (stereo not given)	2	.	.	0	.	.
Cc1ccnc(NC(=O)/C=C/c2ccccc2[N+](=O)[O-])c1	34*	-27%	.	73*	.	39%
CCOC(=O)[C@H]1[C@H]2COc3ccc(Br)cc3[C@@H]2N2C(=O)c3ccc(Cl)cc3NC(=O)[C@@]12C	.	?	-3%	.	2%	9.3µM*
Nc1c(S(=O)(=O)c2cc(Cl)ccc2Cl)c2nc3ccccc3nc2n1CCN1CCOCC1	-4	.	3%	-16	?	13µM*
COc1ccc(N/N=C(/Oc2ccc([N+](=O)[O-])cc2)C(C)=O)cc1	6	12µM*	13%	-1	5%	?
Cc1nn(-c2ccccc2)c2c1C(c1ccccc1)C(C#N)=C(N)O2 (stereo not given)	-1	.	-9%	-2	8%	-12%
COc1ccc(-c2nc(=S)[nH][nH]2)cc1OC	-2	14%	83%	16	9%	9%
O=C1CCCC(O)=C1N=Nc1ccc(Cl)c(Cl)c1	23*	19%	-18%	15	-3%	16%
CC(C)C[C@H](NC(=O)[C@H](Cc1c[nH]c2ccccc12)NC(=O)[C@H](CCCCN)NC(=O)CNC(=O)[C@H](CC(C)C)NC(=O)[C@H](CO)NC(=O)[C@@H](N)Cc1cnc[nH]1)C(=O)NCC(=O)N[C@@H](Cc1cnc[nH]1)C(=O)N1CCC[C@H]1C(=O)N[C@@H](CC(=O)O)C(=O)N[C@@H](CCCCN)C(=O)N[C@@H](Cc1ccccc1)C(=O)O	-4	.	.	-3	.	.
COC(=O)C1=CN(c2ccc(F)cc2)C(N)=C(C#N)C1c1ccc(-c2ccccc2)cc1 (stereo not given)	.	.	44%	.	.	.
COc1ccc(C(=O)NCC(=O)OCC(=O)Nc2sccc2C#N)cc1OC	22*	31%	31%	36*	5%	60%
N#CCCn1c(SCC(=O)N2CCN(S(=O)(=O)c3ccccc3)CC2)nc2ccccc21	-5	.	-7%	1	1%	?
CCCCCCCC(=O)N/N=C/c1ccc([N+](=O)[O-])o1	1	?	-9%	2	?	?
SMILES	Cycloheximide cs	Pf growth 96h	AMA1 RON2 block	Shiga inhibitor	HCV inhibitor	Pf growth 48h
CC(NC(=O)CN1C(=O)NC(Cc2ccccc2)(Cc2ccccc2)C1=O)C12CC3CC(CC(C3)C1)C2 (stereo not given)	1	12µM*	-17%	-14	-15%	.
CCCS(=O)(=O)NC(=O)C1(C)CCCN(C(=O)c2ccccc2F)C1 (stereo not given)	.	.	5%	.	.	.
N#Cc1c(N2CCN(C(=O)c3ccccc3)CC2)nc(-c2ccccc2)c2c1CCCC2	-1	13µM*	8%	-7	?	.
COCCCNc1nc2c(-c3ccc(C)cc3)nnn2c2ccccc12	39*	12%	19%	72*	?	72%
O=C(NCc1cccnc1)c1ccc(S(=O)(=O)Nc2ccccc2)cc1	.	-5%	-4%	.	4%	-30%
CCn1cc(CCC(=O)NCc2cccc(OC)c2OC)c2ccccc21	-2	-16%	-10%	-6	?	-27%
CCNC(=O)CC1C(=O)N(c2cccc(OC)c2)C(=O)N1CCOC (stereo not given)	-1	.	6%	-2	19%	2%
O=C(Nc1cccnc1)c1cc(-c2cc(Cl)ccc2O)n[nH]1	39*	0.74µM*	77%	91*	-12%	?
Cc1cc2c(=Cc3ccc(N(C)C)cc3)c3ccccc3n2[n+]1C	.	.	?	.	1.3µM*	.
CCOC(=O)[C@H]1[C@H]2COc3ccccc3[C@@H]2N2C(=O)c3cc(OC)ccc3NC(=O)[C@@]12C	.	?	-3%	.	-3%	5.2µM*
COc1ccccc1Nc1cc(C)nc(Nc2ccccc2OC)n1	.	10µM*	-23%	.	2.5µM*	?
CCCCN=c1scc(-c2ccc3c(c2)NC(=O)CO3)n1N=C1CCCC1	-2	9.3µM*	-15%	-13	7.9µM*	.
Cc1ccc(NC(=O)c2ccco2)c(NC(=O)C2CCCO2)c1 (stereo not given)	5	-80%[5.75 µM]	-5%	-8	1%	-3%
O=S(=O)(Nc1ccn(-c2ccccc2)n1)c1ccc(Br)cc1	16*	.	-8%	42	-1%	37%
CCc1ccc(NC(=O)c2cc(C)on2)cc1	28*	-14%	-5%	51*	.	181%
O=C(CCNS(=O)(=O)c1cccs1)N1CCc2ccccc2C1	29*	.	-4%	86*	20%	60%
COC(=O)[C@@]12C[C@@H](CC(=O)NCc3ccc(C)o3)C(=O)N(Cc3ccccc3)C1=CCC(C)(C)C2	.	.	-10%	.	.	.
O=C(Nc1ccc(OC(F)F)cc1)Nc1cccc(C(F)(F)F)c1	12*	5.2µM*	5%	-1	?	.
COc1ccnc(CSC(N)=Nc2ccc(F)cc2)c1	31*	18%	-69%	66*	-11%	1%
CC(C)N1C(=O)S/C(=C/c2ccc(Sc3nc4ccccc4[nH]3)o2)C1=O	-3	?	-2%	-4	10µM*	?
C[C@H](CO)N1C[C@H](C)[C@@H](CN(C)Cc2ccncc2)Oc2c(cccc2N(C)C)C1=O	.	.	-5%	.	16%	.
Cc1cccc(NC(=S)N2CCC(NC(=O)c3cccc(F)c3)CC2)c1	-2	?	-18%	-9	18%	-1%

Screening results (PubChem BioAssay)
